Assay outcomes (PubChem)
LASV entry inh = blocks Lassa virus binding to or entry into cells; 300,000 tested, 1.2% active; Lassa virus pseudotype entry inhibition, cell reporter; Potency, µM (series often up to 37.9 µM), for the others: at the top dose activity change, negative = inhibition, most hits filed as inhibitors; AID 540256; calls by dose curve; tested in HEK293 cells; note: potency is the fitted concentration of half-maximal effect; % is set by controls: 0 for no effect and ±100 for the full control effect; nearly all actives have a fitted effect of over 50% in size
SARS PLpro yeast = SARS-CoV PLP inhibition in yeast; S. cerevisiae expressing SARS-CoV PLpro, growth rescue; Potency, µM (doses to about 32.9 µM), for the others: top-dose activity, positive = growth rescue, most hits filed as activators; 330,000 tested, 0.19% active; calls by dose curve; note: potency is the fitted concentration of half-maximal effect; 0% is about no effect; nearly all actives have a fitted effect of over 55% in size
MARV entry inh = Marburg virus entry inhibition; Marburg virus pseudotyped entry inhibition, cell reporter; Potency, µM (highest dose often 37.8 µM), inactives show at the top dose activity change, negative = inhibition, actives largely listed as inhibitors; 300,000 tested, 1.8% active; AID 540276; calls by dose curve; tested in HEK293 cells; note: potency is the fitted concentration of half-maximal effect; % is set by controls: 0 for no effect and ±100 for the full control effect
HCMV antiviral = blocks human cytomegalovirus replication; HFF cells, HCMV-luciferase reporter, 72 h; hits give low values; activity change, negative = inhibition, % at 57.5 µM; 410,000 tested, 4.5% active; in the data active = activity change below about -60%; inconclusive = no clear call, values can overlap the other calls; inactive = above about -39%; note: % is set by controls: 0 for no effect and ±100 for the full control effect
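Two-dose cell screen: HFF monolayers treated with compounds and infected with luciferase-expressing HCMV at 1 PFU/cell, 72 h at 37C, then lysed for luciferase measurement.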
HCV inh = blocks hepatitis C virus; Huh7.5.1 HCVcc-Cre infection, luciferase reporter, 44 h; Potency, µM (series often up to 41.8 µM), for the others: at the highest dose activity change, negative = inhibition, usual class: inhibitors; 340,000 tested, 3.4% active; AID 651820; active = well fitted inhibition curve with a large enough effect; inconclusive = small, poorly fitted or top-dose-only effect, or another doubt; inactive = no such curve, though single readings can be large or run the other way; note: potency is the fitted concentration of half-maximal effect; % is set by controls: 0 for no effect and ±100 for the full control effect
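Cells (1,000/well) were plated 4 h before compound, then infected with HCVcc-Cre virus (~0.5 moi). After 44 h further culture, infection was read as luciferase luminescence following a 15 min substrate incubation at room temperature.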
FMDV inh = foot and mouth disease virus antiviral activity. FMDV antiviral cell-based qHTS. Potency, µM (top dose mostly 57.9 µM), without a hit: top-dose activity change, negative = inhibition, most hits filed as inhibitors. 410,000 tested, 1.2% active. AID 1159524; calls by dose curve; tested in HEK293T cells; note: read-out not given here; potency is the fitted concentration of half-maximal effect; % is set by controls: 0 for no effect and ±100 for the full control effect; nearly all actives have a fitted effect of over 45% in size
Starred values were filed as active, the others as inactive; ! = not confirmed by another sample; [ ] = dose if it differs, or a comment. In the library only some 8% were active in any assay of this set; here they are far more common.

How did O=C(c1cc(-c2ccccc2Cl)on1)N1CCCC1 do in these assays?
LASV entry inh: inconclusive; SARS PLpro yeast: -4%; MARV entry inh: 11µM*; HCMV antiviral: inconclusive; HCV inh: -10%; FMDV inh: -20%

Results for Cc1ccc(NC(=O)c2ccc(OCc3c(C)noc3C)cc2)cc1 ?
SARS PLpro yeast: -2%; HCMV antiviral: -8

What do the screens show for `CCc1ccccc1NC(=O)c1cc([N+](=O)[O-])ccc1N1CCOCC1`?
LASV entry inh: 4%[46.1 µM]; SARS PLpro yeast: 0%; MARV entry inh: -26%[46.1 µM]; HCMV antiviral: 10; HCV inh: -6%; FMDV inh: -3%

What do the screens show for `CCc1ccc(-c2[nH]nc3nc(-c4ccc(OC)cc4)cc(C(=O)NCCc4ccc(OC)c(OC)c4)c23)cc1`?
LASV entry inh: 8%[46.1 µM]; HCMV antiviral: -91*; FMDV inh: inconclusive

Results for COc1ccc(S(=O)(=O)N2CCCC(C(=O)N3CCN(c4ccccc4)CC3)C2)cc1Cl (stereo not drawn) ?
LASV entry inh: inconclusive; SARS PLpro yeast: 14%; MARV entry inh: -22%; HCMV antiviral: -9; HCV inh: inconclusive; FMDV inh: 35µM*

What do the screens show for `Cc1csc(N(C(=O)c2cccc(S(=O)(=O)N3CCCC3)c2)c2ccccc2)n1`?
LASV entry inh: -5%; SARS PLpro yeast: 8%; MARV entry inh: -17%; HCMV antiviral: -16; HCV inh: -44%; FMDV inh: inconclusive

What do the screens show for `CCOC(=O)C1CSC(Cc2ccc(OCc3ccc([N+](=O)[O-])cc3)cc2)N1` (stereo not drawn)?
FMDV inh: 26%

What do the screens show for `O=C(CCNC(=O)OCC1c2ccccc2-c2ccccc21)NOCc1ccccc1`?
SARS PLpro yeast: -1%; HCMV antiviral: -77*; HCV inh: -8%; FMDV inh: -11%

How did O=C(CSc1ncnc2sc3c(c12)CCCC3)N1CCC(c2noc3ccc(F)cc23)CC1 do in these assays?
LASV entry inh: -25%; SARS PLpro yeast: 8%; MARV entry inh: inconclusive; HCMV antiviral: 11; HCV inh: 11µM*!; FMDV inh: 3%

Results for N/C(=N\OC(=O)C12CC3CC(CC(C3)C1)C2)c1cccnc1 ?
LASV entry inh: 3%; SARS PLpro yeast: -2%; MARV entry inh: -4%; HCMV antiviral: 1; HCV inh: inconclusive

Results for O=C(Oc1ccc2c(-c3ccccc3)cc(=O)oc2c1)c1cccs1 ?
LASV entry inh: 1%[46.1 µM]; SARS PLpro yeast: -7%; MARV entry inh: 13%; HCMV antiviral: -67*; HCV inh: 8%; FMDV inh: 2%

How did CC(C)c1ccc2[nH]c(O)c(N=NC(=O)c3cccc(S(=O)(=O)N4CCCCC4)c3)c2c1 do in these assays?
LASV entry inh: inconclusive; SARS PLpro yeast: -15%; MARV entry inh: 10µM*; HCMV antiviral: -24; HCV inh: 11µM*; FMDV inh: inconclusive

What do the screens show for `C[N+](C)(C)CCCCCCCCCC[N+](C)(C)C`?
LASV entry inh: 13%; SARS PLpro yeast: 3%; MARV entry inh: -26%; HCMV antiviral: -12; HCV inh: 0%[8.37 µM]; FMDV inh: -18%

Results for COc1ccc(N(C(=O)c2ccc(Cl)cc2)S(=O)(=O)c2ccc(C)cc2)cc1 ?
LASV entry inh: inconclusive; HCMV antiviral: -1; FMDV inh: -19%

How did CCOC(=O)CSc1nc2cc3c(cc2c(=O)n1CCCC(=O)NCc1ccc2c(c1)OCO2)OCO3 do in these assays?
LASV entry inh: 17%[46.1 µM]; HCMV antiviral: -32; FMDV inh: -10%

How did O=C(C1CCCCC1)N1CCN(c2ccnc3cc(Cl)ccc23)CC1 do in these assays?
LASV entry inh: 7.9µM*; SARS PLpro yeast: -4%; MARV entry inh: inconclusive; HCMV antiviral: -83*; HCV inh: inconclusive; FMDV inh: 28µM*

How did CN1C(=S)N2CCCN2C1c1ccccc1 (stereo not drawn) do in these assays?
LASV entry inh: 11%; SARS PLpro yeast: -1%; MARV entry inh: 2%; HCMV antiviral: -3; HCV inh: -12%; FMDV inh: -9%

How did CC(OC(=O)c1cccc(NS(C)(=O)=O)c1)C(=O)Nc1ccc2c(c1)OCO2 (stereo not drawn) do in these assays?
LASV entry inh: -21%; SARS PLpro yeast: 4%; MARV entry inh: -26%; HCMV antiviral: 3; HCV inh: 7.1µM*; FMDV inh: inconclusive

Results for Cc1ccccc1OCc1nnc(SCc2cc(=O)c3cccc(F)c3[nH]2)n1C ?
LASV entry inh: -15%[46.1 µM]; HCMV antiviral: -8; FMDV inh: -4%

How did COc1cc(/C=C2\SC(=S)N(CC(=O)Nc3ccc(O)cc3)C2=O)cc(OC)c1OC do in these assays?
SARS PLpro yeast: 2%; HCMV antiviral: -75*; HCV inh: -2%; FMDV inh: -6%

What do the screens show for `COc1cc(C(=O)NCc2ccc3c(c2)CCN3C(=O)c2ccc(Cl)cc2)cc(OC)c1OC`?
LASV entry inh: -16%[46.1 µM]; HCMV antiviral: -26; FMDV inh: inconclusive

Results for CO[C@@H]1c2cc(F)ccc2C(=CCCOC(=O)CC=Cc2ccccc2)[C@H]1C ?
MARV entry inh: -24%[14.2 µM]

Results for CCCCCCSc1cccc(-c2nc3ccccn3c2NCc2ccccc2)c1 ?
SARS PLpro yeast: -5%; HCMV antiviral: -65*!; HCV inh: -22%; FMDV inh: 25µM*

Results for CN1CCN(S(=O)(=O)c2ccc(NC(=O)c3ccc([N+](=O)[O-])cc3)cc2)CC1 ?
LASV entry inh: 29%[46.1 µM]; MARV entry inh: inconclusive; HCMV antiviral: -62*; HCV inh: 7%; FMDV inh: 14%

What do the screens show for `O=C(CSc1ncc2c(n1)-c1ccccc1N(Cc1ccc(F)cc1)S2(=O)=O)c1ccc(Cl)cc1`?
LASV entry inh: 22%[46.1 µM]; HCMV antiviral: 2; FMDV inh: -19%

How did COc1ccc(NC(=O)N2CCc3c(sc4c3CCCC4)C2c2ccc(F)cc2)cc1 (stereo not drawn) do in these assays?
LASV entry inh: -25%[46.1 µM]; HCMV antiviral: -16; FMDV inh: -12%

What do the screens show for `Cc1ccc(-c2onc(C)c2C)cc1S(=O)(=O)NC1CCC(C)CC1` (stereo not drawn)?
LASV entry inh: 20%[46.1 µM]; HCMV antiviral: -67*; FMDV inh: 19%

What do the screens show for `COC(=O)c1c(NC(=O)CSc2ncnc3ccccc23)sc(C)c1C`?
LASV entry inh: inconclusive; MARV entry inh: 3%[46.1 µM]; HCMV antiviral: -26; HCV inh: 18µM*; FMDV inh: -20%

What do the screens show for `COc1ccc(-c2nc3ccccc3c(=O)[nH]2)cc1`?
LASV entry inh: inconclusive; SARS PLpro yeast: -1%; MARV entry inh: 13µM*; HCMV antiviral: 40; HCV inh: 4%; FMDV inh: 17%
